# According to PubChem BioAssay:
# Active and inactive are the calls of the source. Unless noted, the rule behind the calls is not given here.
# Key:
# [1] = system: XIP peptide (Xip251-270) binding; assay: XIP fragment 251-270 binding compounds – biochemical, small-molecule microarray, fluorescence 635/667 nm, 0.1 µg/mL protein, primary screen (AID 1182); conditions: fluorescent protein binding, 635 nm, higher = more signal, called active from +8 up or from −8 down
# [2] = system: XIP peptide (Xip251-270); assay: compounds binding XIP fragment 251-270 – biochemical, small-molecule microarray, fluorescence 635/667 nm, 0.5 µg/mL protein, primary screen (AID 1183); conditions: fluorescence 635 nm, higher = more signal
# [3] = blood-stage malaria parasite viability loss – strain 3D7, DAPI fluorescence, 100 nL, primary screen (AID 1184);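 note: parasites grown inside human red blood cells in medium with human serum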; conditions: P. falciparum 3D7 growth, 3 d, higher = more signal
# [4] = molecular target: Homeobox protein Hox-A13 (Mus musculus) (UniProt Q62424); assay: disruptors of Hoxa13 oligonucleotide interaction – biochemical, fluorescence polarization, labeled oligonucleotide, primary screen (AID 1185); conditions: Hoxa13:DNA binding, 15 min, higher = more signal, called active from +8 up or from −8 down
# [5] = blockers of DNA damage checkpoint Chk1 activation – imaging, HeLa, hydroxyurea, phospho-Chk1 antibody, percent positive cells, primary screen (AID 1186); conditions: hydroxyurea-induced phospho-Chk1 immunofluorescence imaging, higher = more signal
# [6] = blockers of DNA damage checkpoint Chk1 activation – imaging, HeLa, hydroxyurea, phospho-Chk1 nuclear intensity, primary screen (AID 1187); conditions: hydroxyurea-induced phospho-Chk1 immunofluorescence imaging, higher = more signal
# Chain of Homeobox protein Hox-A13 (Mus musculus) (Q62424 whole entry, looked up): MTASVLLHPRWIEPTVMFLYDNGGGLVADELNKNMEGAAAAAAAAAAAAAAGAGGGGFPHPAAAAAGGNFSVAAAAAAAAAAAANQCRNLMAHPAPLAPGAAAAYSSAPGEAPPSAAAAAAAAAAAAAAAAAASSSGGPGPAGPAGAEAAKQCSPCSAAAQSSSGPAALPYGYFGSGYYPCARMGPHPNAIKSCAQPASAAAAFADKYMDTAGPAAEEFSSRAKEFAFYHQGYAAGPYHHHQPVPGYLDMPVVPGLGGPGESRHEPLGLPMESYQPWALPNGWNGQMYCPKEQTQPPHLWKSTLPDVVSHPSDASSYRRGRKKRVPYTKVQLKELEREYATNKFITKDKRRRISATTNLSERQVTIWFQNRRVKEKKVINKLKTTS
SMILES,composite z-score [1],composite z-score [2],z-score [3],z-score [4],z-score [5],z-score [6]
Cc1ccc(S[C@]2(C(=O)NCC(C)C)CC(=O)N(C(C)C)[C@@H]2c2ccc(CO)cc2I)cc1,0.708 (inactive),0.689,-1.12,-2.86 (inactive),-0.187 (inactive),0.023 (inactive)
C=C[C@H](C)[C@@H](OC(=O)Nc1ccc(SC)cc1)c1ccc(OCCO)cc1,-0.0975 (inactive),-0.0208,-0.526,-4.53 (inactive),-0.328 (inactive),-0.809 (inactive)
COC(=O)[C@@]1(Cc2ccc(OC)cc2)[C@H]2c3cc(C(=O)N(C)C)n(Cc4c(CO)[nH]cc(C)c4=O)c3C[C@H]2CN1C(=O)c1ccccc1,-0.582 (inactive),0.349,-0.116,-3.64 (inactive),0.54 (inactive),0.376 (inactive)
COc1ccc(-c2cc3c(c(CCc4ccccc4)n2)[Si](C(C)C)(C(C)C)O[C@H]3c2ccccc2)cn1,-0.269 (inactive),-0.179,-1.41,-1.35 (inactive),-0.0745 (inactive),-0.194 (inactive)
CCCCN1CC=CC23O[C@@H]4C=CCCOC(=O)C4[C@H]2C(=O)N(CCO)[C@@H]3C1=O (some centres undefined),0.61 (inactive),0.485,0.211,-4.53 (inactive),-0.307 (inactive),-0.815 (inactive)
COCCCNC(=O)[C@]1(Cc2ccccc2N=[N+]=[N-])N=C(c2ccc(OCCCO)cc2)O[C@@H]1c1ccccc1,1.22 (inactive),0.77,-2.17,-2.62 (inactive),-0.129 (inactive),0.0037 (inactive)
COC(=O)[C@@]1(Cc2ccc(F)cc2)[C@H]2c3cc(C(=O)N(C)C)n(Cc4ccsc4Br)c3C[C@H]2CN1C(=O)c1ccccc1,1.29 (inactive),0.102,-1.75,-5.36 (inactive),-0.219 (inactive),-1.12 (inactive)
CCCC=C(CCC)[C@@H](NC(=O)c1ccc(C(=O)OC)cc1)c1ccc(C(=O)OC)cc1,-0.0958 (inactive),-0.345,-0.685,-2.06 (inactive),0.151 (inactive),-0.745 (inactive)
CCCCCN1CC=CC23O[C@@H]4/C=C\CCCOC(=O)C4[C@H]2C(=O)N(CCCCCO)[C@@H]3C1=O (some centres undefined),0.388 (inactive),0.199,0.0701,-4.75 (inactive),0.726 (inactive),0.576 (inactive)
COc1ccc(NN2C(C(O)c3ccc(F)cc3)C=CC3C(=O)N(C4CCCCC4)C(=O)C32)cc1 (centres undefined),0.331 (inactive),0.878,-0.517,-4.3 (inactive),0.472 (inactive),0.0539 (inactive)
COCCCNC(=O)[C@@]1(Cc2ccccc2I)c2ccccc2C(=O)N(C2CCCCC2)[C@H]1c1ccc(CO)cc1,0.26 (inactive),0.744,-1.99,-5.35 (inactive),-0.0463 (inactive),0.155 (inactive)
COC(=O)C(CC#Cc1ccc2c(c1)[C@]1(C(=O)N2)[C@H](C(=O)N2CCCCCCC2)[C@H]2C(=O)O[C@H](c3ccccc3)[C@H](c3ccccc3)N2[C@@H]1c1ccc(OCCO)cc1)C(=O)OC,6.2 (inactive),0.956,-2.14,-6.85 (inactive),0.185 (inactive),0.331 (inactive)
CCOC(=O)C1=CCC(c2ccncc2)N(S(=O)(=O)c2ccc(C)cc2)C1 (centres undefined),0.373 (inactive),0.835,-0.886,-4.63 (inactive),0.0325 (inactive),0.104 (inactive)
Cc1ccc(S[C@]2(C(=O)NC(C)C)CC(=O)N(Cc3ccccc3)[C@@H]2c2ccc(CO)cc2I)cc1,1.69 (inactive),-0.304,-0.158,-3.33 (inactive),-0.641 (inactive),-0.268 (inactive)
C=CCOC(=O)[C@@H]1[C@H]2C(=O)O[C@H](c3ccccc3)[C@H](c3ccccc3)N2[C@H](c2ccc(OCCOC(=O)[C@@H]3C[C@@H]4C(=O)N[C@@H](CC(C)C)C(=O)N4[C@@H]3c3ccc(O)cc3)cc2)[C@@]12C(=O)Nc1ccc(I)cc12,0.78 (inactive),0.761,-1.51,0.374 (inactive),-0.926 (inactive),-0.838 (inactive)
O=C1O[C@@H](c2ccccc2)[C@@H](c2ccccc2)N2[C@@H](c3ccccc3OCCO)[C@]3(C(=O)Nc4ccc(C#CC5(O)CCCCCC5)cc43)[C@@H](C(=O)N3CCCCCCC3)[C@H]12,5.76 (inactive),0.878,-2.38,4.83 (inactive),0.503 (inactive),0.639 (inactive)
CC1(C)OB(/C=C\CC(OC(=O)c2ccncc2)c2ccccc2)OC1(C)C (centres undefined),0.258 (inactive),0.478,0.78,-3.16 (inactive),0.301 (inactive),0.415 (inactive)

SMILES,composite z-score [1],composite z-score [2],z-score [3],z-score [4],z-score [5],z-score [6]
C=CCC(OC(C)=O)[C@@H]1[C@@H](N(Cc2ccc(-c3ccccc3)cc2)C(=O)Cc2ccc(OC)cc2)c2cc(OCCCO)ccc2N1C(=O)Cc1ccc(OC)cc1 (some centres undefined),0.497 (inactive),-0.243,-1.97,-2.75 (inactive),0.684 (inactive),0.763 (inactive)
C=CCNC(=O)[C@@H]1[C@H]2C(=O)O[C@H](c3ccccc3)[C@H](c3ccccc3)N2[C@H](c2ccc(O)cc2)[C@@]12C(=O)N(C(=O)OCCOC)c1ccc(C#CCC(C(=O)OC)C(=O)OC)cc12,0.891 (inactive),0.756,-1.7,-1.28 (inactive),-0.0611 (inactive),-0.187 (inactive)
C=CC[C@]12N=C(c3ccc(OCCCO)cc3)O[C@H]1c1ccccc1N(CCC)C2=O,-0.0641 (inactive),0.842,-2.33,-4.5 (inactive),-0.206 (inactive),-0.234 (inactive)
O=C1OCC=C[C@H]2OC34C=CCN(Cn5nnc6ccccc65)C(=O)[C@H]3N(CCO)C(=O)[C@@H]4[C@@H]12 (some centres undefined),-0.149 (inactive),-0.884,1.12,-4.12 (inactive),-0.743 (inactive),-0.287 (inactive)
[N-]=[N+]=NCc1ccccc1[C@H]1OC(c2ccc(OCCCO)cc2)=N[C@@]1(CCS(=O)(=O)c1ccccc1)C(=O)O,-0.0179 (inactive),0.446,0.0638,-5.36 (inactive),-0.0059 (inactive),-0.587 (inactive)
CCOC(=O)C1=CCC(c2cccn2C(=O)OC(C)(C)C)N(S(=O)(=O)c2ccc(C)cc2)C1 (centres undefined),0.153 (inactive),0.732,-1.62,0.323 (inactive),-1.06 (inactive),-1.18 (inactive)
CC(C)(C)OC(=O)CC[C@]1(C(=O)N2CCOCC2)COC(c2ccc(OCCCO)cc2)=N1,-0.199 (inactive),0.0906,0.33,-3.78 (inactive),-0.16 (inactive),-0.0926 (inactive)
CCCCCCCCCCC(O)C1C=CC2C(=O)N(C)C(=O)C2N1Nc1ccccc1 (centres undefined),1.04 (inactive),-1.39,-0.0339,-2.87 (inactive),0.999 (inactive),0.135 (inactive)
COCCOC(=O)N1C(=O)[C@@]2(c3cc(C#CCNC(N)=O)ccc31)[C@H](C(=O)N1CCN(c3ncccn3)CC1)[C@H]1C(=O)O[C@H](c3ccccc3)[C@H](c3ccccc3)N1[C@@H]2c1ccc(O)cc1,-0.417 (inactive),0.288,0.614,-0.508 (inactive),-0.171 (inactive),-0.206 (inactive)
COC(=O)[C@@]1(Cc2ccc(F)cc2)[C@H]2c3cc(C(=O)N(C)C)n(Cc4cccc5ccccc45)c3C[C@H]2CN1C(=O)c1ccccc1,0.0361 (inactive),0.891,-1.51,-4.81 (inactive),0.406 (inactive),0.252 (inactive)
CCOC(=O)C[C@H]1[C@H](OC(=O)c2ccc(-c3ccccc3)cc2)[C@@H](NC(=O)c2ccc(-c3ccccc3)cc2)c2cc(OCCCO)ccc2N1C(=O)c1ccccc1,1.11 (inactive),0.426,-0.482,-1.22 (inactive),-0.166 (inactive),0.205 (inactive)
O=C1O[C@H](c2ccccc2)[C@H](c2ccccc2)N2[C@H]1[C@@H](C(=O)O)[C@]1(C(=O)Nc3ccccc31)[C@H]2c1ccc(OCCO)cc1,1.13 (inactive),0.711,-0.443,-6.4 (inactive),0.618 (inactive),0.612 (inactive)
COC(=O)[C@@]1(Cc2ccc(F)cc2)[C@H]2c3cc(C(=O)N4CCCC4)n(C[C@H](O)CO)c3C[C@H]2CN1C(=O)c1ccccc1,1.17 (inactive),0.0592,-0.534,-5.57 (inactive),0.588 (inactive),0.439 (inactive)
C=CCNC(=O)[C@H]1[C@@H]2C(=O)O[C@@H](c3ccccc3)[C@@H](c3ccccc3)N2[C@@H](c2ccc(O)cc2)[C@]12C(=O)N(C(=O)OCCOC)c1ccc(C#Cc3ccc(OC)cc3)cc12,-0.184 (inactive),0.625,-0.812,-1.16 (inactive),0.0708 (inactive),0.21 (inactive)
COCCOC(=O)N1C(=O)[C@@]2(c3cc(C#CC4=CCCCC4)ccc31)[C@H](C(=O)N1CCCCCCC1)[C@H]1C(=O)O[C@H](c3ccccc3)[C@H](c3ccccc3)N1[C@@H]2c1ccccc1OCCO,0.502 (inactive),0.712,-2.04,3.21 (inactive),-0.245 (inactive),-0.178 (inactive)
[N-]=[N+]=NCc1ccccc1[C@H]1OC(c2ccc(OCCCO)cc2)=N[C@@]1(Cc1ccccc1N=[N+]=[N-])C(N)=O,-0.19 (inactive),0.599,-0.885,-6.25 (inactive),0.052 (inactive),0.516 (inactive)
COc1cc(Cc2cc3c(c(-c4ccccc4)n2)[Si](C(C)C)(C(C)C)OC3)cc(OC)c1OC,-0.166 (inactive),-1.01,-0.822,-0.497 (inactive),-0.628 (inactive),-0.317 (inactive)
